Compounds with a hit are over-represented: about 7.8% of the library has one in this group of screens.
MARV entry inh: qHTS for inhibitors of binding or entry into cells for Marburg Virus. Marburg virus pseudotyped entry inhibition, cell reporter. actives 1.8% (n = 300,000). AID 540276, 2011. Potency, µM (series often up to 37.8 µM), most hits filed as inhibitors; calls by dose curve; tested in HEK293 cells
VACV mCherry inh: qHTS for Stage-Specific Inhibitors of Vaccinia Orthopoxvirus: mCherry Reporter Primary qHTS; actives 0.63% (n = 310,000); Vaccinia virus mCherry reporter infection, fluorescence; AID 720579, 2013; Potency, µM (titrated, usually from 36.5 µM), usual class: inhibitors; calls by dose curve; tested in A549 cells; also: nearly all actives have a fitted effect of over 35% in size
HCMV inh: qHTS Assay for inhibitors of the human cytomegalovirus (HCMV). HFF cells, HCMV-luciferase reporter, 72 h; hits give low values. activity change, negative = inhibition, % at 57.5 µM. actives 4.5% (n = 410,000); in the data active = activity change below about -60%; inconclusive = no clear call, values can overlap the other calls; inactive = above about -39%
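After 16 h attachment at 37C, HFF cells received test compound and HCMV-luciferase (1 PFU/cell); reporter luminescence read 72 h later, data normalized against buffer-only and known inhibitor Salinomycin.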
HCV inhibitor: qHTS Assay for Inhibitors of Hepatitis C Virus (HCV) | Potency, µM (top dose mostly 41.8 µM), most hits filed as inhibitors | Huh7.5.1 HCVcc-Cre infection, luciferase reporter, 44 h | actives 3.4% (n = 340,000); active = well fitted inhibition curve with a large enough effect; inconclusive = small, poorly fitted or top-dose-only effect, or another doubt; inactive = no such curve, though single readings can be large or run the other way
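Antiviral activity was scored by luciferase reporter output from cells infected with HCVcc-Cre (~0.5 moi) in presence of compound, 44 h infection period, cells seeded 1,000/well 4 h prior.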
Lassa entry inh: qHTS for Inhibitors of binding or entry into cells for Lassa Virus. Lassa virus pseudotype entry inhibition, cell reporter. Potency, µM (titrated, usually from 37.9 µM), hits mostly inhibitors. actives 1.2% (n = 300,000); calls by dose curve; tested in HEK293 cells; also: nearly all actives have a fitted effect of over 50% in size
VACV Venus inh: qHTS for Stage-Specific Inhibitors of Vaccinia Orthopoxvirus: Venus Reporter Primary qHTS; Vaccinia virus Venus reporter expression, fluorescence; Potency, µM (top dose mostly 36.5 µM), hits mostly inhibitors; actives 0.46% (n = 330,000); calls by dose curve; tested in A549 cells; also: nearly all actives have a fitted effect of over 30% in size
Numbers stand for hits; – = inactive; ? = inconclusive; · = no result shown.

SMILES	MARV entry inh	VACV mCherry inh	HCMV inh	HCV inhibitor	Lassa entry inh	VACV Venus inh
COc1ccccc1Nc1nc(-c2c(C)nc3ncccn23)cs1	?	?	–	11µM	?	–
Nc1c2c(nc3sc4c(c13)CCCC4)-c1ccccc1CC2	7.08µM	?	?	?	11.2µM	?
Cc1nc2ccccc2n1/N=C/c1ccc([N+](=O)[O-])s1	?	–	-81.8	4.47µM	?	–
Cc1cccc(-c2n[nH]c(=S)n2/N=C/c2ccco2)c1	·	·	–	–	·	·
O=C(Nc1ccc(Cl)cc1)c1cc2nc(-c3ccco3)cc(C(F)(F)F)n2n1	–	–	–	?	–	–
CC(=O)Nc1nonc1-c1nnc(SCC(=O)Nc2c(C)cccc2C)n1-c1ccccc1	?	–	–	·	–	–
COc1ccc2[nH]cc(CCNc3cc(-c4ccoc4)ncn3)c2c1	·	–	·	·	·	–
O=C(/C=C/c1ccc(F)cc1)Nc1cccc(S(=O)(=O)N2CCOCC2)c1	?	–	–	10µM	–	–
CCn1c(-c2cccnc2)nc2cc(NC(=O)COC)cc(C(=O)N3CCc4ccccc4C3)c21	·	–	·	·	·	–
Cc1cn2c(=O)cc(COc3cccc(NC(=O)c4ccccc4Cl)c3)nc2s1	–	–	–	·	–	–
COc1ccc(CCNC(=O)CCCn2c(=O)c3ccccc3n(Cc3ccccc3C)c2=O)cc1OC	–	–	–	·	–	–
Cc1ccc(C)c(N2CCN(C(=O)C3CCC(CNS(=O)(=O)c4ccc(Br)s4)CC3)CC2)c1 (centres undefined)	–	–	–	·	–	–
Oc1cc(-c2nc3ccccc3s2)cc2c1OCCN(Cc1cccn1-c1ccccn1)C2	·	–	·	·	·	–
CCOc1ccc(S(=O)(=O)Nc2ccc3c(c2)CCCN3S(=O)(=O)c2ccc(C)cc2)cc1	·	–	-65	·	?	–
CC(Oc1ccc(Br)cc1)C(=O)Nc1cc(Cl)ccc1N1CCN(C)CC1 (centres undefined)	8.9µM	–	–	?	?	–
COc1cc2c(cc1NC(=O)C(C)Oc1ccc(Cl)cc1Cl)oc1ccccc12 (centres undefined)	–	–	–	·	–	–
CCn1ncc(CN2CCCC(C(=O)Nc3cccc(-c4cc5ccccc5[nH]4)c3)C2)c1C (centres undefined)	?	?	?	?	13µM	?
N[C@H](C(=O)O)[C@H](Cc1ccccc1)C(=O)O	–	·	·	·	–	·
O=C(NCc1nnc2n1CCN(Cc1ccnc3ccccc13)CC2)c1cccc(F)c1	·	–	·	·	·	–
O=C(N/N=C/c1ccccc1F)C(=O)N1CCCCCC1	–	–	–	–	–	–
CN1OC[C@@H]2CN(S(=O)(=O)c3cccc4ccccc34)[C@H](c3ccc(-c4ccccc4)cc3)C[C@@H]21	·	–	–	·	·	–
CCC(=N\NC(=O)COc1ccccc1OC)/C(CC)=N/NC(=O)COc1ccccc1OC	·	·	–	?	·	·
CCOc1ccc(/C=N/Nc2ccccn2)cc1OC	–	–	–	–	–	–
COc1ccc(C)cc1NC(=O)CSc1ccc(-c2ccccn2)nn1	?	16µM	-93	?	?	?
COc1ccc(N/C=C/C(=O)c2sc(-c3ccccc3)nc2C)cc1	?	?	-61	10µM	?	?
SMILES	MARV entry inh	VACV mCherry inh	HCMV inh	HCV inhibitor	Lassa entry inh	VACV Venus inh
CCOc1ccccc1C1CC(=O)Nc2cc3c(cc21)OCCO3 (centres undefined)	8.2µM	·	-99	?	?	·
Cc1sc2nc(CN(C(=O)c3cccs3)C3CCCC3)[nH]c(=O)c2c1C	?	?	–	?	–	?
CCc1ccc(OCC(=O)N(Cc2cccs2)c2ccc(Cl)cc2)cc1	–	–	–	·	–	–
C=C(C)CCN1C(=O)NC(c2ccccc2)C(C(C)=O)=C1C (centres undefined)	–	·	·	·	?	·
Cc1c(CN2CCCC(C(=O)Nc3cccc(-n4cccn4)c3)C2)cnn1C (centres undefined)	·	·	–	?	·	·
CCOC1(c2ccccc2)CC1C(=O)N/N=C/c1cccc([N+](=O)[O-])c1 (centres undefined)	·	·	–	11.2µM	·	·
C[C@H](CO)N1C[C@H](C)[C@@H](CN(C)C)Oc2c(NC(=O)Cc3ccccc3)cccc2C1=O	·	–	–	0.562µM	·	–
Cc1ccccc1OCCCCn1cnc2ccccc21	–	·	-68	7.9µM	–	·
CCC1CN(S(=O)(=O)c2cc(-c3onc(C)c3C)ccc2C)c2cc(Cl)ccc2O1 (centres undefined)	·	–	-67	·	–	–
Cc1ccc(CN2CC(C(=O)Nc3ccc(S(=O)(=O)N4CCCCC4)cc3)CC2=O)cc1 (centres undefined)	–	?	-68	–	?	–
